Source: PubChem BioAssay (National Center for Advancing Translational Sciences (NCATS))
Shown are actives, neighbours in structure and some others; about 0.87% of the full set was active somewhere.
BLM inh: blocks DNA unwinding by human BLM helicase; P54132; hit rate 0.2% among 350,000; recombinant BLM DNA unwinding, fluorescence dequenching; Potency, µM (titrated, usually from 56.1 µM), usual class: inhibitors; note: nearly all actives have a fitted effect of over 35% in size
RGS4 inh: blocks human RGS4-accelerated GTP hydrolysis; P49798; Transcreener GDP fluorescence polarization, RGS4-accelerated GTP hydrolysis; Potency, µM (series often up to 114 µM), hits mostly inhibitors; hit rate 0.039% among 390,000; AID 504845; note: nearly all actives have a fitted effect of over 75% in size
Target sequence (P49798 whole entry, looked up): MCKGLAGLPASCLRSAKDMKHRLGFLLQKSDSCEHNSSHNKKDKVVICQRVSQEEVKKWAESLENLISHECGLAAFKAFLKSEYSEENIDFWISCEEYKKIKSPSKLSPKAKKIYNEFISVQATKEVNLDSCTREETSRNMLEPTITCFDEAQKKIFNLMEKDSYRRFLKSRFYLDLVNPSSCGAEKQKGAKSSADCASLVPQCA
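MLSMR compounds (23 nl, pin-transferred) preincubated 10 min at room temperature with a 500nM (2x) first reagent, then RGS4 at 900nM (2x) plus Transcreener GDP mix added; fluorescence polarization (620/688 nm) read before and after 90 min at 30 °C.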
GCN5L2 inh: GCN5L2 (KAT2A) acetyltransferase inhibition | Q92830 | Potency, µM (titrated, usually from 58.9 µM), most hits filed as inhibitors | AID 504327 | hit rate 0.21% among 390,000 | GCN5L2 HAT assay, ThioGlo1 CoA-SH fluorescence
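GCN5L2 (20 nM) in 50mM HEPES pH 7.5, 0.1mM EDTA, 0.01% Tween-20 preincubated 15 min with compounds at room temperature. Reaction started with H3(1-25) 75uM, acetyl-CoA 70uM, ThioGlo1 50uM; CoA-thiol fluorescence (Ex340/Em540) read at 0 and 20 min.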
TDP1 inh: TDP1 (human) enzyme inhibition | hit rate 0.28% among 350,000 | recombinant TDP1, AlphaScreen DNA substrate cleavage | Potency, µM (series often up to 130 µM), usual class: inhibitors; note: nearly all actives have a fitted effect of over 40% in size
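AlphaScreen read-out: signal falls as enzyme removes the 3' tyrosine-FITC from a 5'-biotinylated DNA oligo (15 nM, 5 min, RT). Enzyme was E. coli-made recombinant Tdp1 at 1 nM, exposed to compound for 15 min beforehand; beads 10 ug/ml, 10 min.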
APEX1 inh: APE1 (human) endonuclease inhibition | AID 2517 | P27695 | recombinant APE1, TAMRA/BHQ-2 abasic DNA cleavage fluorescence | Potency, µM (highest dose often 65.8 µM), hits mostly inhibitors | hit rate 0.35% among 350,000; note: nearly all actives have a fitted effect of over 55% in size
Target sequence (P27695 whole entry, looked up): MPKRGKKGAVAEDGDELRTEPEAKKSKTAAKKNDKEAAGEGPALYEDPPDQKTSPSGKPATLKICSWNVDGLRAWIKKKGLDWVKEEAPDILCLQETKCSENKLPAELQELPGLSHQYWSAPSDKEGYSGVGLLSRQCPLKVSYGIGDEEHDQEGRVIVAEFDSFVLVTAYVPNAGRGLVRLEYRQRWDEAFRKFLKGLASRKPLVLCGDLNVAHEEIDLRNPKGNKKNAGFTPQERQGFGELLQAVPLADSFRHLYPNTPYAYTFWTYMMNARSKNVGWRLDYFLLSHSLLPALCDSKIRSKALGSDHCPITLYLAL
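Enzyme (0.75 nM final) and test compound are incubated 15 min at room temperature before adding 50 nM quenched THF abasic-site duplex. Cleavage dequenches TAMRA, followed at 525/598 nm over three reads one minute apart.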
RECQ1 inh-1: blocks DNA unwinding by human RECQ1. RECQ1 DNA unwinding, red fluorescence kinetic read. Potency, µM (doses to about 57.3 µM), actives largely listed as inhibitors. hit rate 0.54% among 240,000. AID 2549; note: nearly all actives have a fitted effect of over 30% in size
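50 nM RECQ1T1 preincubated 15 min with compound in Tris pH 8.0 buffer with MgCl2, DTT, Tween-20 and 2.5 ug/ml poly(dI-dC); started with 200 nM TAMRA/BHQ-2 forked duplex and 2 mM ATP. Unwinding read as fluorescence (525/598 nm), two reads 2 h apart.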
RECQ1 inh conf: confirmation of human RECQ1 helicase inhibitors; AID 2708; shares compounds with RECQ1 inh-1; hit rate 28% among 610; Potency, µM (top dose mostly 229 µM), usual class: inhibitors; RECQ1 helicase DNA unwinding, fluorescence; note: nearly all actives have a fitted effect of over 45% in size
RECQ1 ADP FP: ADP displacement flagged in RECQ1 inhibitor counter-screen | AID 2711 | ADP fluorescence polarization displacement counterscreen | shares compounds with RECQ1 inh-1 | hit rate 27% among 530 | Potency, µM (highest dose often 228 µM), actives largely listed as inhibitors; note: nearly all actives have a fitted effect of over 45% in size
RECQ1 inh-2: blocks human RECQ1 DNA unwinding; shares compounds with RECQ1 inh-1; recombinant RECQ1 DNA unwinding, red fluorescence; Potency, µM (doses to about 119 µM), hits mostly inhibitors; hit rate 15% among 1,100; AID 504841; note: nearly all actives have a fitted effect of over 50% in size
Hits are given with their value; i = inactive; ? = inconclusive; nt = no result shown; [ ] = dose if it differs, or a comment. Calls come from the whole dose curve; as a rule, active = well fitted curve in the direction sought with a large enough effect; inconclusive = small, poorly fitted or top-dose-only effect, or another doubt; inactive = no such curve, though single readings can be large; an effect the other way counts as inactive or inconclusive.

SMILES	BLM inh	RGS4 inh	GCN5L2 inh	TDP1 inh	APEX1 inh	RECQ1 inh-1	RECQ1 inh-2	others
COc1ccc(C2Nc3ccccc3C(=O)N2CCCN(C)C)cc1COc1ccc(NC(C)=O)cc1 (stereo not drawn)	nt	nt	nt	i	nt	nt	nt
CC1CC(C)CN(S(=O)(=O)c2ccc3c(c2)CCN3C(=O)CCC(=O)O)C1 (stereo not drawn)	i	i	i	i	i	nt	nt
COc1cccc(C2c3c(ncn(-c4cccc(OC)c4)c3=N)Oc3ccc4ccccc4c32)c1 (stereo not drawn)	nt	nt	nt	i	nt	nt	nt
COC(=O)c1ccccc1-c1ccc(/C=c2\sc3nc4cc(Br)cnc4n3c2=O)o1	nt	nt	nt	nt	i	nt	nt
CC[C@H](C)[C@H](NC(=O)[C@H](CCC(=O)O)NC(=O)[C@@H](N)CO)C(=O)N[C@@H](CCC(N)=O)C(=O)N[C@@H](CC(C)C)C(=O)N[C@@H](CCSC)C(=O)N[C@@H](Cc1cnc[nH]1)C(=O)N[C@@H](CC(N)=O)C(=O)N[C@@H](CC(C)C)C(=O)NCC(=O)N[C@@H](CCCCN)C(=O)N[C@@H](Cc1cnc[nH]1)C(=O)N[C@@H](CC(C)C)C(=O)N[C@@H](CC(N)=O)C(=O)N[C@@H](CO)C(=O)N[C@@H](CCSC)C(=O)N[C@@H](CCC(=O)O)C(=O)N[C@@H](CCCNC(=N)N)C(=O)N[C@H](C(=O)N[C@@H](CCC(=O)O)C(=O)N[C@@H](Cc1c[nH]c2ccccc12)C(=O)N[C@@H](CC(C)C)C(=O)N[C@@H](CCCNC(=N)N)C(=O)N[C@@H](CCCCN)C(=O)N[C@@H](CCCCN)C(=O)N[C@@H](CC(C)C)C(=O)N[C@@H](CCC(N)=O)C(=O)N[C@@H](CC(=O)O)C(=O)N[C@H](C(=O)N[C@@H](Cc1cnc[nH]1)C(=O)N[C@@H](CC(N)=O)C(=O)N[C@@H](Cc1ccccc1)C(=O)O)C(C)C)C(C)C	i	nt	i	i	i	i	nt
O=C(O)c1ccc(CN2C(=O)CSC2=S)cc1	i	?	i	?	?	15.8µM	i	RECQ1 inh conf=i;RECQ1 ADP FP=i
CCOC(=O)c1c(-c2ccc(C)o2)csc1NC(=O)CSc1nncs1	i	?	?	i	?	1.78µM	nt	RECQ1 inh conf=i;RECQ1 ADP FP=i
CC(C)(C)c1ccc(C(=O)CS(=O)(=O)c2ccccc2)cc1	i	i	i	i	i	?	i
CN1/C(=C\C(=O)COC(=O)c2ccc(O)c(O)c2)C(C)(C)c2ccccc21	i	i	i	i	i	25µM	40µM
CC(C)=CCC1(CC=C(C)C)C(=O)C(C(=O)c2ccccc2)=C2OC(C)(C)CCC2(CC=C(C)C)C1=O (stereo not drawn)	i[12.4 µM]	nt	nt	i[21 µM]	i[12.4 µM]	i[11.5 µM]	nt
COc1cccc(C(=O)Nc2cccc(C(=O)NC3=NN(c4c(Cl)cc(Cl)cc4Cl)C(=O)C3)c2)c1	i	i	?	i	i	31.6µM	?
COc1ccccc1C(=O)NC(=S)/C=C1/N(C)c2ccccc2C1(C)C	i	?	i	i	i	i	nt
Cc1ccc(S(=O)(=O)N2CCN(c3nc(-c4cccs4)nc(C)c3C)CC2)cc1	nt	i	nt	nt	nt	nt	nt
Cc1[nH]n(-c2ccccc2)c(=O)c1C=Nc1cnc2ccccc2c1	i	i	i	i	i	i	nt
O=C(N/N=C/c1ccccc1C(=O)O)c1ccc(COc2cccc3cccnc23)cc1	i	i	i	i	i	i	nt	RECQ1 inh conf=i;RECQ1 ADP FP=i
Cc1cc(O)cc(O)c1C(=O)OC1(C)C(=O)C=C2C=C(/C=C/C(=O)O)OC=C2C1=O (stereo not drawn)	i	nt	nt	nt	14.1µM	28.2µM	?
O=C(Nn1c(Cc2ccccc2)nc2ccccc2c1=O)c1c(O)c2cccc3c2n(c1=O)CCC3	i	i	i	nt	i	i	nt	RECQ1 inh conf=?;RECQ1 ADP FP=?
O=C(O)CC(SCC(=O)NC1CCCc2ccccc21)C(=O)O (stereo not drawn)	i	i[11.4 µM]	i	i	i	i	nt	RECQ1 inh conf=i;RECQ1 ADP FP=i
O=C(NCC1CCCO1)c1onc(CSc2cccc3ccccc23)c1C(=O)O (stereo not drawn)	i	i	i	i	i	i	nt	RECQ1 inh conf=i;RECQ1 ADP FP=i
COc1cccc(NC(=O)CN(C)CC(=O)NCc2ccco2)c1	nt	i	i	i	i	nt	nt
COc1cc(O)cc(OC)c1OC	i	nt	i	i	i	i	nt
O=C(O)CCc1cc(I)c(O)c(I)c1	nt	?	i	i	i	i	nt
COc1cc(OC)c(OC)cc1CN1CCc2nc(Nc3ccc4c(c3)OCCO4)ncc2C1	i	i	i	i	nt	nt	nt
COc1ccc(CC(=O)Nc2ccc(C(=O)Nc3ccccc3C(=O)O)cc2)cc1OC	i	i	i	i	i	i	nt	RECQ1 inh conf=i;RECQ1 ADP FP=i
N#Cc1ccc(CS(=O)(=O)c2nc3ccccc3s2)cc1	i	nt	nt	i	i	i	nt
SMILES	BLM inh	RGS4 inh	GCN5L2 inh	TDP1 inh	APEX1 inh	RECQ1 inh-1	RECQ1 inh-2	others
CCOC(=O)C1=C(O)/C(=C/c2ccc(OCC(=O)O)c(OC)c2)SC1=Nc1ccc(OCC)cc1	i	i	i	i	i	i	nt
COc1ccc(-n2c(C)cc(/C=C3\C(=O)NN(c4ccccc4)C3=O)c2C)cc1	i	i	i	i	i	i	nt
O=C(C1COc2ccccc2O1)N1CCc2ccccc21 (stereo not drawn)	i	i	i	nt	?	?	13µM
CC1CCC(O)C/C1=C\C=C1/CCCC2(C)C1CCC2C(C)/C=C/C(C)C(C)C (stereo not drawn)	i	nt	i	i	i	i	nt
CC(=O)Oc1ccc(C(=O)Nc2ccc3c(c2)C(=O)N(CCC(=O)O)C3=O)cc1	i	i	i[0.501 µM]	i	i	i	nt	RECQ1 inh conf=?;RECQ1 ADP FP=?
O=C(O)c1c2c(nc3ccc(Cl)cc13)CCC2	i	i	i	nt	?	28.2µM	i
N#CCCn1c(=O)c(-c2ccccc2)nc2cnc(OCc3ccccc3)nc21	i	nt	i	nt	i	i	nt
CCN(CCCCO)c1nc(C)nc2c1c(C)c(C)n2-c1c(C)cc(C)cc1C	i	nt	i	i	i	i	nt
Cc1ccc(S(=O)(=O)c2cc3c(=O)n4ccccc4nc3n(Cc3ccco3)c2=N)cc1	i	i	i	i	?	14µM	?
O=c1oc2cc(OCc3ccc([N+](=O)[O-])cc3)ccc2c2c1CCCC2	i	i	i	i	i	i	nt
COc1ccc(C(=O)Nc2cccc(-c3nc4cccnc4s3)c2C)c(OC)c1	i	i	i	i	nt	nt	nt
CCCCCCCCCCCCCCCCCCc1ccc(C(=O)/C=C/C(=O)O)cc1	nt	?	i	i	?	?	nt
O=C(Cc1cccs1)N/N=C/C=C\c1ccco1	i	i	i	i	i	?	nt
CCCCC#Cc1ccc(C(=O)NNC(=O)Nc2ccccc2)o1	i	i	?	i	i	28.2µM	?
Cc1cc2c(s1)c1cnn(Cc3ccccc3Cl)c(=O)c1n2C	nt	nt	nt	i	nt	nt	nt
CNCCCCc1cnc(C)c2[nH]c3ccccc3c12	i	nt	nt	i	?	i	nt
Cc1ccc(Nc2nnc(SCC(=O)NC(Cc3c[nH]c4ccccc34)C(=O)O)s2)cc1 (stereo not drawn)	i	i	i	i	i	i	nt	RECQ1 inh conf=i;RECQ1 ADP FP=i
Cc1cc(=O)c2c(O)c(O)ccc2o1	i	i	i	i	?	35.5µM	i
CC(=O)N1CCC(C(=O)Nc2nnc(C(C)C)s2)CC1	nt	i	nt	nt	nt	nt	nt
CN1/C(=C\C(=O)COC(=O)CNC(=O)c2ccc3ccccc3c2)C(C)(C)c2ccccc21	i	i[11.4 µM]	i	i	i	35µM	56µM
O=C(CSc1c2c(nc3ccccc13)CCCC2)NCc1ccco1	i	i[11.4 µM]	i	i	i	14.1µM	i	RECQ1 inh conf=i;RECQ1 ADP FP=?
